Bioassay records: PubChem, National Center for Advancing Translational Sciences (NCATS)
D3 ag – D3 dopamine receptor (human) agonism | D3R DiscoveRx beta-arrestin cells, luminescence, 90 min | max activation, % | 410,000 tested, 0.58% active | AID 652048; in the data active = max activation above about 30%
Target sequence (P35462 whole entry, looked up): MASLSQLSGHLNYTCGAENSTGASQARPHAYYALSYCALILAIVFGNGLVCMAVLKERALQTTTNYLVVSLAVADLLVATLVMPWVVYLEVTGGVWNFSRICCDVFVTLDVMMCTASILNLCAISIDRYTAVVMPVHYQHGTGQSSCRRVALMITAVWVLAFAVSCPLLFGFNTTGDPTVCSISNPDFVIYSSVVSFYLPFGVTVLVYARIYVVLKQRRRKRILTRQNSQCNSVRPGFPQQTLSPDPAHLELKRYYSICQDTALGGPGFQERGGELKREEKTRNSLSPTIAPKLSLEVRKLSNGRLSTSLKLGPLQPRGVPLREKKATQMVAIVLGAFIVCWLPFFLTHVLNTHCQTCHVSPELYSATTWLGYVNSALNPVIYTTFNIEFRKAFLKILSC
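Cells at 1500/well, incubated overnight, then treated with pinned compounds (dopamine as control) for 90 min at 37 degrees C. DiscoveRx reagent added for 30 - 60 minutes at room temperature; luminescence read.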
GLP-1R agonist – GLP-1 receptor (human) agonism; 380,000 tested, 0.007% active; HEK293 GLP-1R CRE-luciferase, luminescence, 4-6 h; cells express a hypersensitive GLP-1R form; AID 624172; Potency, µM (series often up to 45.6 µM), most hits filed as activators; P43220
ClpP mod – qHTS Assay for Activators of ClpP. AID 651965, 2013. Potency, µM (series often up to 57.5 µM). ATP-dependent Clp protease proteolytic subunit (Bacillus subtilis (strain 168)), P80244. purified B. subtilis ClpP, FRET peptide cleavage, 20 min. 340,000 tested, 1.9% active; active = well fitted falling curve with a large enough effect; inconclusive = small, poorly fitted or top-dose-only effect; inactive = no such curve, though single readings can be large or run the other way; note: the source files actives as falling curves though it sought activators and does not explain the sign; nearly all actives have a fitted effect of over 65% in size
Target sequence (P80244 whole entry, looked up): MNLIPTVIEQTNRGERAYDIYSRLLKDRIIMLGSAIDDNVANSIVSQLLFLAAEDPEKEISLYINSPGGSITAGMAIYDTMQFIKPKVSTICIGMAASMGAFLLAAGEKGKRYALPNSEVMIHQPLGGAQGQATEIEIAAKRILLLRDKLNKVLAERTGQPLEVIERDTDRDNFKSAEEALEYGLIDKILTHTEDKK
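Purified B. subtilis ClpP, 10 microg/mL final in Tris/HCl pH8 with KCl, BSA, glycerol and Tween-20, cleaved an Abz/nitrotyrosine-quenched decapeptide. Fluorescence (ex 320, em 430) was read at 0 and 20 min at room temperature. Delta was normalized to 5.8 microM ADEP and DMSO/no-enzyme controls.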
DRD3 antagonist – blocks the human D3 dopamine receptor; D3R cells, DiscoveRx beta-arrestin luminescence, antagonist mode; active compounds read low; 360,000 tested, 2.5% active; max response, negative = inhibition, %; P35462; in the data active = max response below about -50%; inconclusive = no clear call, values can overlap the other calls
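Cells plated overnight at 1500 cells/well, then exposed to library compounds with dopamine controls for 90 minutes at 37 degrees C. DiscoveRx reagent added for 30–60 minutes at room temperature; luminescence read, quantitative HTS format.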
GLP1R inv ag – inverse agonists of human GLP-1 receptor | Potency, µM (doses to about 38.3 µM), hits mostly inhibitors | HEK293 GLP-1R CRE-luciferase, luminescence, 24 h; GLP-1R form is constitutively active | AID 624417 | P43220 | 410,000 tested, 1.6% active; note: nearly all actives have a fitted effect of over 55% in size
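Luminescence readout: a drop in cAMP-driven luciferase signal flags inverse agonism at a constitutively active GLP-1R stably expressed in HEK293. Compound exposure lasted 24 hr at 37 deg C, 5% CO2.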
GLP1R cytotox – cytotoxic in the GLP-1 receptor inverse agonist counter-screen. HEK293 cAMP-luciferase reporter cells, luminescence, 24 h. Potency, µM (doses to about 38.3 µM), hits mostly inhibitors. 410,000 tested, 0.13% active. AID 624418;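 note: loss of luciferase light is scored as toxicity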
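Compound-treated cells are incubated 24 hr at 37 deg C under 5% CO2 after a 12 hour attachment period, then luciferase detection reagent is added and luminescence is measured following 12 min at room temperature; lowered signal indicates toxicity.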
Large screens that a line does not name were inactive; ! = a repeat was not active. This is a sample that favours compounds with a hit; in the whole collection about 5.7% have one here. Unless noted, calls come from the whole dose curve; as a rule, active = well fitted curve in the direction sought with a large enough effect; inconclusive = small, poorly fitted or top-dose-only effect, or another doubt; inactive = no such curve, though single readings can be large; an effect the other way counts as inactive or inconclusive.

COc1ccc(N2CCCC2=O)cc1S(=O)(=O)N1CCOCC1	none
O=C(O)c1cc(=O)cc(C(=O)O)[nH]1	DRD3 antagonist -82
CC(=NNc1nc2ccccc2s1)c1ccncn1	DRD3 antagonist -57
COc1ccc(N(CC(=O)NC(C)c2ccccc2)S(=O)(=O)c2c(C)noc2C)cc1 (configuration not stated)	GLP1R inv ag 8.91µM!
CN(C)C(=O)COC(=O)c1cc(Cl)cc(Cl)c1N	ClpP mod inconclusive
Cc1cccc(C(=O)Nc2nnc(S(=O)(=O)N(C)Cc3ccc(Cl)cc3)s2)c1	ClpP mod inconclusive, GLP1R inv ag inconclusive (no result: GLP-1R agonist, DRD3 antagonist)
Cc1ccccc1CN1C(=O)c2ccccc2Sc2ccc(C(=O)NCc3ccccc3)cc21	GLP1R inv ag inconclusive (no result: GLP-1R agonist, DRD3 antagonist)
O=C(CCCCCN1C(=O)c2ccccc2C1=O)NCc1ccco1	ClpP mod 18µM
NC(=O)c1cc[n+](CC2=C(C(=O)O)N3C(=O)[C@@H](NC(=O)[C@@H](c4ccccc4)S(=O)(=O)[O-])[C@H]3SC2)cc1	none (no result: D3 ag, GLP-1R agonist, DRD3 antagonist, GLP1R inv ag, GLP1R cytotox)
CCOC(=O)C1CCCN(C(=O)c2cc(-c3ccc(F)cc3)nc3ccccc23)C1 (configuration not stated)	GLP1R inv ag 7.9µM (no result: ClpP mod)
Cc1ccccc1C(=O)Nc1sc2c(c1C(=O)N1CCCCC1)CCC(C)C2 (configuration not stated)	GLP1R inv ag inconclusive (no result: GLP-1R agonist, DRD3 antagonist)
Cc1c(C(=O)N2CCC(C)CC2)c(S(=O)(=O)N2CCN(c3cccc(Cl)c3)CC2)c(C)n1C	GLP1R inv ag inconclusive (no result: GLP-1R agonist, DRD3 antagonist)
OC(CN1CCN(Cc2ccc3c(c2)OCO3)CC1)c1c[nH]c2ccccc12 (configuration not stated)	GLP1R inv ag inconclusive
CCc1nc2ccc(C(=O)NCCN3CCNC3=O)cn2c1N(CC)CCOC	none
COc1ccc([C@H]2/C=C\CN(S(=O)(=O)/C=C/c3ccccc3)[C@@H](C)C(=O)N2Cc2ccc(F)cc2)cc1	D3 ag 40
Cc1cccc2c(=O)c(C(=O)NCCc3ccccc3)c[nH]c12	none
O=C(Nc1ccc(Br)cn1)c1cccc2ccccc12	ClpP mod 25µM, GLP1R inv ag inconclusive
CC1(c2nnnn2-c2ccc3c(c2)OCCO3)CCC(=O)N1CCOc1ccccc1 (configuration not stated)	none
Cc1ccc(-c2cn(-c3cccc(Cl)c3)c(S(=O)(=O)CC(=O)Nc3cccc(C)c3)n2)cc1	GLP1R inv ag 8.9µM (no result: GLP-1R agonist, DRD3 antagonist)
CC(=O)[C@@]1(O)CC[C@H]2[C@@H]3C=C(Cl)C4=CC(=O)CC[C@]4(C)[C@H]3CC[C@@]21C	none (no result: ClpP mod, DRD3 antagonist, GLP1R inv ag, GLP1R cytotox)
CCCCN1CC(c2nc3ccccc3n2CCCCOc2cc(C)ccc2C)CC1=O (configuration not stated)	GLP1R inv ag inconclusive (no result: GLP-1R agonist, DRD3 antagonist)
CC(=O)c1ccc(N2CCN(C(=O)c3cc(-c4ccncc4)nc4ccc(Cl)cc34)CC2)cc1	D3 ag 34
Cc1cc(C)nc(N/N=C/c2ccccc2OCc2cccc(Br)c2)n1	ClpP mod inconclusive, GLP1R inv ag 3.55µM, GLP1R cytotox 3.98µM
CC(=O)Nc1ccc2c(c1)[nH]c(=O)c1ccccc12	ClpP mod 32µM
COc1ccc(N2CCN(c3oc(COc4ccc(Cl)cc4)nc3C#N)CC2)cc1	GLP1R inv ag inconclusive
Cc1ccc(CN2CCN(CC(=O)N=Nc3c(O)[nH]c4ccccc34)CC2)cc1	DRD3 antagonist -90, GLP1R inv ag inconclusive
O=C(Nc1ncn[nH]1)c1ccc(Cl)c(S(=O)(=O)Nc2ccc(Cl)cc2)c1	ClpP mod 31.6µM
CCN(C(=O)Cn1c(=O)n(Cc2ccc3c(c2)OCO3)c(=O)c2ccc(C(=O)NC3CCCCC3)cc21)c1cccc(C)c1	none (no result: DRD3 antagonist)
CC(=O)Nc1ccc(Nc2ccc3cc(S(=O)(=O)N4CCCCC4)ccc3n2)cc1	none (no result: GLP-1R agonist, DRD3 antagonist)
COCCn1c(=NC(=O)c2ccc(S(=O)(=O)N3CCc4ccccc4C3)cc2)sc2cc(S(N)(=O)=O)ccc21	ClpP mod 14.1µM
COCCOC(=O)c1c(C)oc2ccc(OCc3cc(C(=O)OC)oc3C)cc12	D3 ag 48
O=C(Cc1cccs1)Nc1ccc(S(=O)(=O)N2CCCCC2)cc1	GLP1R inv ag 10µM
COc1ccc(C(=O)C/C(=C\C(=O)c2ccc(C)cc2)c2ccccc2)cc1	GLP1R inv ag 4.5µM
Cc1cc(C)cc(N(CC(=O)Nc2cccc(C)n2)S(=O)(=O)c2c(C)noc2C)c1	GLP1R inv ag 8.91µM
CC1(Oc2cccc(C#N)c2)CCN(Cc2ccc(-c3ccccn3)cc2)C1 (configuration not stated)	none
O=C(Nc1cccc2ccccc12)c1ccc([N+](=O)[O-])cc1	none
COc1cccc(-c2nc(CN3CCN(C(=O)c4ccco4)CC3)c(C)o2)c1OC	none
Cn1c(CN2CCCC2)c(C#N)c2ccccc21	DRD3 antagonist -86
Nc1c(-c2nc(-c3cccs3)no2)nnn1-c1ccc(Cl)cc1	none (no result: GLP-1R agonist, DRD3 antagonist)
CCOC(=O)c1c(-c2ccccc2)oc2ccc(OCc3ccccc3Br)cc12	ClpP mod inconclusive (no result: GLP-1R agonist, DRD3 antagonist)
O=C1NCC(c2ccccc2)C1C(=O)N/N=C\c1ccc(-c2ccc(Cl)c(Cl)c2)o1 (configuration not stated)	GLP1R inv ag 10µM, GLP1R cytotox inconclusive
Cc1cc(NC(=O)c2ccccc2-c2ccccc2)ccc1Br	GLP1R inv ag 10µM
CC(=O)c1cccc(-c2ccnc3c2CC(C(=O)Nc2ccc(Cl)cc2)O3)c1 (configuration not stated)	DRD3 antagonist -61, GLP1R inv ag inconclusive, GLP1R cytotox inconclusive
CC(C)[C@H](NC(=O)OC(C)(C)C)c1cc(C(=O)NCCc2c[nH]c3ccccc23)c(N)s1	none (no result: GLP-1R agonist)
Cc1ccccc1CS(=O)(=O)CCC(=O)N1CCN(c2ccc(N3CCOCC3)nn2)CC1	ClpP mod 22µM
CCCC(C)(C)C(=O)N1CCC1(C)C(=O)NS(=O)(=O)c1cccc(Cl)c1 (configuration not stated)	GLP1R inv ag inconclusive
O=C(CN1c2ccccc2Sc2ccccc21)NNC(=S)Nc1ccc(Cl)cc1Cl	DRD3 antagonist inconclusive
CC1(C)CC(Cc2ccccc2C(F)(F)F)N(C(=O)OC(C)(C)C)C1 (configuration not stated)	none (no result: GLP-1R agonist)
Cc1ccc(-c2cc(C(=O)N3CCOCC3)no2)cc1	GLP1R inv ag 3.16µM (no result: ClpP mod)
CC(C)C1=CC2=CC[C@@H]3[C@](C)(CCC[C@@]3(C)C(=O)O)[C@H]2CC1	none (no result: ClpP mod, DRD3 antagonist, GLP1R inv ag, GLP1R cytotox)
Cc1cccc(CS(=O)(=O)Cc2ccc(C(=O)NCc3ccccc3)o2)c1	none
Cc1cccc(NC(=O)CN(CC2CCCO2)C(=O)c2cc(S(=O)(=O)N(C)C)ccc2F)c1C (configuration not stated)	none (no result: ClpP mod)
Cc1c(C2Nc3ccccc3NC3=C2C(=O)CC(C)(C)C3)cnn1C (configuration not stated)	DRD3 antagonist -71
CCCOc1ccc(C(=O)C(CN2CCCC2)c2ccccc2)cc1 (configuration not stated)	GLP1R inv ag inconclusive, GLP1R cytotox inconclusive
